An excerpt weighted towards active compounds, which were near 2.5% of everything screened.
ASK1 inh: human ASK1 kinase inhibition, primary screen | Q99683 | AlphaScreen MKK6 phosphorylation by ASK1, luminescence | inhibition, % at 7.44 µM | 22,000 tested, 0.99% active; in the data active means inhibition above about 35%;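 further: 0% = median of compound wells and 100% = no enzyme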
ULK1 primary: blocks human autophagy kinase ULK1 | O75385 | AID 1259251 | inhibition, % at 5.96 µM | 30,000 tested, 1.9% active | AlphaScreen Atg13 phosphorylation by ULK1, luminescence; in the data active means inhibition above about 43%;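 further: 0% = median of compound wells and 100% = no enzyme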
* hit, by the source's call; · = not tested or not shown.

SMILES | ASK1 inh | ULK1 primary
CC(=O)Nc1ccc(Nc2nc(-c3csc4ccccc34)nc3c2ncn3-c2ccccc2)cc1 | -7 | 2
CCC(=N)c1ccc(OC)c2cccc(NC)c12 | · | 64*
Cc1cnc(-c2cccc(N)c2)nc1NCCN(C(C)C)C(C)C | 2 | 0
Cc1nc(Nc2ccccc2)cc(-c2cncc(-c3ccccc3)c2)n1 | · | 0
COc1ccc(CCNc2nc(Nc3cc(OC)c(OC)c(OC)c3)nc3nc[nH]c23)cc1 | 14 | 69*
c1cnc2ccc(Nc3nc(NC4CC4)c4[nH]cnc4n3)cc2c1 | -39 | 64*
O=C(O)c1cccc(-n2cc(-c3cc(F)cc(F)c3)cn2)c1 | · | -6
COc1cc2nc(Nc3nc4ccccc4n3C)nc(Nc3cc(OC)c(OC)c(OC)c3)c2cc1OC | 8 | 1
c1cc(N2CCOCC2)ccc1Nc1nc(Nc2ccc(N3CCOCC3)cc2)c2ncn(C3CCCCC3)c2n1 | -12 | 53*
Nc1nc(Nc2ccc3c(c2)OCO3)cc(N2CCN(c3ccccn3)CC2)n1 | 9 | 18
CCCNC(=O)Cc1cn(-c2ccc(NCc3cccnc3)nn2)c2ccccc12 | -11 | 6
CC(C)CC(N)C(=O)O (stereo not drawn) | · | -1
Nc1cccc(-c2cc(NCc3cccnc3)nc(N)n2)c1 | -3 | 55*
CC(=O)c1nc(Nc2ccc(-n3cnc(C)n3)cc2)ncc1Cl | 6 | 34
Cc1cnc(Nc2ccc(N3CCOCC3)cc2)nc1NCCCN1CCCC1=O | -7 | 44*
CNC(=O)c1ccccc1Nc1cc(Nc2ccc(C(=O)N(C)C)cc2C)ncc1C(F)(F)F | -27 | 78*
OC(CNc1ncccn1)c1ccccc1 (stereo not drawn) | · | 0
O=C(Cc1ccc2c(c1)OCO2)Nc1cc(Nc2ccccc2-c2ncn[nH]2)c(C(F)(F)F)cn1 | -2 | -18
Nc1nc(NCc2ccccc2)cc(Nc2ccccn2)n1 | -13 | -1
CCNC(=O)c1ccc([N+](=O)[O-])c(C)c1 | · | 5
O=C(NCCN1CCOCC1)C1CCN(c2ccc(NCc3cccnc3)nn2)CC1 | -1 | 2
COc1cc(Nc2cc(Nc3ccncn3)ncn2)cc(OC)c1OC | 1 | 43*
O=C(NCc1cccc(C(F)(F)F)c1)c1csc(N2CCC(N3CCOCC3)CC2)n1 | -8 | -10
COc1cc(Nc2nc(Nc3ccc4c(c3)OCO4)c3ncn(-c4ccccc4)c3n2)cc(OC)c1OC | 18 | 3
Cc1cc(NCCOc2ccccc2)nc(Nc2cccnc2)n1 | -7 | -15
SMILES | ASK1 inh | ULK1 primary
CNC(=O)c1cc(F)ccc1Nc1cc(Nc2ccc3c(c2)NC(=O)C3)ncc1C(F)(F)F | 1 | 64*
CC(C)n1cnc2c(Nc3ccccc3)nc(N3CCN(c4ccccn4)CC3)nc21 | 32 | 16
Cc1cnc(Nc2cccc(N(C)C)c2)nc1NC1CC1 | 8 | 46*
CCN(CC)CCC(=O)N1c2ccccc2Sc2ccc(Cl)cc21 | · | 37
c1ccc(OCCNc2nc(Nc3cccnc3)nc3nc[nH]c23)cc1 | 14 | 48*
CNC(=O)c1cc(F)ccc1Nc1cc(Nc2ccc3c(c2)CC(=O)N3)ncc1C(F)(F)F | 16 | 66*
c1cc(Nc2nc(NC3CC3)c3ncn(C4CCCCC4)c3n2)ncn1 | -40 | 44*
Cn1cnnc1-c1ccc(Nc2ncc(F)c(-c3cc(F)cc(N4CCOCC4)c3)n2)cc1 | 6 | 15
NC(=O)c1ccccc1Nc1cc(NC(=O)Cc2ccc3ccccc3c2)ncc1C(F)(F)F | 3 | 25
CNC(=O)c1ccccc1Nc1cc(NC(=O)Cc2c(Cl)cccc2Cl)ncc1C(F)(F)F | 15 | -9
O=C1Cc2cc(NC(=O)c3ccc(Br)cc3)ccc2N1 | · | -14
COc1nc(NCCCN2CCCC2=O)nc(-c2ccccc2)n1 | 3 | 3
c1ccc(Nc2cc(NCc3nc4ccccc4[nH]3)ncn2)nc1 | -5 | 6
O=C(NCc1ccccc1)c1ccc2cnc(Nc3ccc(-n4cnc(N5CCOCC5)n4)cc3)nc2c1 | 9 | 37
Cc1cc2c(NC3CCCN(C(=O)C(O)c4ccc(Cl)cc4)C3)cccc2nn1 (stereo not drawn) | -18 | 52*
CCN(CC)c1nc(Nc2ccc(N3CCOCC3)cc2)nc(N2CCC(N3CCOCC3)CC2)n1 | 14 | -7
Cn1cc(-c2ccc3cnc(Nc4ccc(N5CCOCC5)cc4)nc3c2)cn1 | 19 | 84*
c1ccc(Nc2nc(Nc3ccccn3)nc3c2ncn3-c2ccccc2)cc1 | -15 | 8
CCCCC(CC)CCC(CC(C)C)OS(=O)(=O)O (stereo not drawn) | · | 95*
c1ccc(OCCNc2nc(NCCN3CCOCC3)nc3c2ncn3C2CCCCC2)cc1 | -8 | -10
Oc1ccc(CCNc2nc(Nc3ccc(-n4ccnc4)cc3)nc3nc[nH]c23)cc1 | -66 | 50*
c1cc(N2CCOCC2)ccc1Nc1nc(NC2CC2)c2ncn(C3CCCCC3)c2n1 | 32 | 7
COc1cc(Nc2nc(NCCO)c3[nH]cnc3n2)cc(OC)c1OC | -24 | 63*
CNC(=O)c1ncccc1Nc1cc(Nc2ccc3c(c2)CC(=O)N3)ncc1C(F)(F)F | 23 | 11
Cc1cnc(Nc2ccc(N3CCOCC3)cc2)nc1Nc1ccc(N2CCOCC2)cc1 | 21 | 13
SMILES | ASK1 inh | ULK1 primary
Cc1cnc(-c2c(C)noc2C)nc1Nc1ccc(Oc2ccccc2)cc1 | 10 | 21
CCCNc1nc(-c2ccc(C(N)=O)cc2)nc2c1ncn2-c1ccccc1 | -10 | -8
COc1ccccc1N1C(=O)c2cccc3c(C(=O)O)ccc(c23)C1=O | · | 7
Cc1cc(NCCN(C(C)C)C(C)C)nc(Nc2ccc(N3CCOCC3)cc2)n1 | -18 | -20
COc1ccc2c(c1)CC(C(=O)Nc1ccc(-c3ccnc(N)n3)cc1)CO2 (stereo not drawn) | 1 | 11
CNC(=O)c1ccccc1Nc1cc(NC(=O)Cc2cccc(F)c2)ncc1C(F)(F)F | -3 | 55*
COc1ccc(CCNc2nc(Nc3ccccc3)nc3nc[nH]c23)cc1 | 22 | 4
CNC(=O)c1ccccc1Nc1cc(NC(=O)Cc2cccc(OC)c2)ncc1C(F)(F)F | 2 | 55*
CNC(=O)c1ncccc1Nc1cc(Nc2ccc(N3CCOCC3)cc2OC)ncc1C(F)(F)F | 24 | 46*
Cc1cnc(Nc2cccc(N(C)C)c2)nc1Nc1ccc(N2CCOCC2)cc1 | 23 | 37
CCN(CC)CCC(=O)N1c2ccccc2Sc2ccc(C(F)(F)F)cc21 | · | 45*
O=C(NCCCN1CCOCC1)c1cc(Cl)cc(-n2ncc3cc(Nc4c(Cl)cccc4Cl)ccc32)c1 | 2 | -25
Cc1noc(C)c1-c1nc(Nc2ccccc2)c2ncn(C3CCCCC3)c2n1 | -6 | 8
COc1nc(NCc2cccc(C(F)(F)F)c2)nc(-c2cccc(N)c2)n1 | 0 | -9
O=C(Cc1cn(-c2ccc(Nc3ccc4ncccc4c3)nn2)c2ccccc12)NCCc1ccc(O)cc1 | 1 | -8
FC(F)(F)c1cccc(CNc2nc(-c3ccccc3)nc3c2ncn3-c2ccccc2)c1 | -16 | 5
COc1ccc(CCNc2nc(Nc3cnccn3)nc3c2ncn3C2CCCCC2)cc1 | -1 | 15
O=C1CCCN1CCCNc1cc(N2CCc3ccccc3C2)ncn1 | 0 | 9
CNC(=O)c1ccccc1Nc1cc(Nc2ccc(C(=O)N(C)C)cn2)ncc1C(F)(F)F | -8 | 89*
